Results reported in PubChem BioAssay (NCATS).
“And” between values parts separate entries of the source, which are not always exact repeats. Identical values can stand only once. Records with an inconclusive call do not appear. Entries that show only a call come without a potency. The source made the active and inactive calls. Unless noted, calls come from the whole dose curve; as a rule, active = well fitted curve in the direction sought with a large enough effect; inconclusive = small, poorly fitted or top-dose-only effect, or another doubt; inactive = no such curve, though single readings can be large; an effect the other way counts as inactive or inconclusive.

Assays:
[1] = target: Glutaminase kidney isoform, mitochondrial (Homo sapiens) (UniProt O94925); assay: qHTS for Inhibitors of Glutaminase (GLS): LOPAC Validation (AID 624146); note: nearly all actives have a fitted effect of over 60% in size; note: potency is the fitted concentration of half-maximal effect
Glutaminase kidney isoform, mitochondrial (Homo sapiens), sequence (O94925 whole entry, looked up, canonical isoform): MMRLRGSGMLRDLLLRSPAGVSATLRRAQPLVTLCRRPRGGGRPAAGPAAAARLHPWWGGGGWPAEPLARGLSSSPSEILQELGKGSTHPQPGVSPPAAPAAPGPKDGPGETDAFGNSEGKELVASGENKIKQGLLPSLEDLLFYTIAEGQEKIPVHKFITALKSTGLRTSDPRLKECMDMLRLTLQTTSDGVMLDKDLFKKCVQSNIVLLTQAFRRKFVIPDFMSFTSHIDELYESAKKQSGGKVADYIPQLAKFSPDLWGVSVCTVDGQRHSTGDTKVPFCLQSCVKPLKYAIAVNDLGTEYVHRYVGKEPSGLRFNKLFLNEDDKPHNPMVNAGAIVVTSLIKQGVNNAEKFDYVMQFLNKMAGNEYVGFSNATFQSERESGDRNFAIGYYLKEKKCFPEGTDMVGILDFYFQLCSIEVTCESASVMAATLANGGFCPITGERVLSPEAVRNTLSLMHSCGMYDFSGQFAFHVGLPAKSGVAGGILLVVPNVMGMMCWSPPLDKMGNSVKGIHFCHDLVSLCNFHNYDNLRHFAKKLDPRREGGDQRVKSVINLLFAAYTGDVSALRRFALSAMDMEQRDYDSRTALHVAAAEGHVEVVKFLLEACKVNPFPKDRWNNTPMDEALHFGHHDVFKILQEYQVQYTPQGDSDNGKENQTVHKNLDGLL
In short: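 Two-point fluorescence kinetic (t0, 30 min RT) for hKGA; glutamate detected via glutamate oxidase–HRP–Amplex Red. Substrate: 1 mM L-glutamine solution; buffer 45 mM KH2PO4, pH 8.2.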

[2] = qHTS of Trypanosoma Brucei Inhibitors: LOPAC Validation (AID 624147)
In short: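 ADP (130 uM final) triggers the TbPYK reaction after compound addition; incubation is 45 min at room temperature. Kinase-Glo Plus is then added and luminescence imaged. Normalized data are fitted to concentration-effect curves.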

[3] = target: Glucagon-like peptide 1 receptor (Homo sapiens) (UniProt P43220); assay: qHTS of GLP-1 Receptor Agonists: LOPAC Validation (AID 624148);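 note: higher luminescence signal means agonism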
Glucagon-like peptide 1 receptor (Homo sapiens), sequence (P43220 whole entry, looked up): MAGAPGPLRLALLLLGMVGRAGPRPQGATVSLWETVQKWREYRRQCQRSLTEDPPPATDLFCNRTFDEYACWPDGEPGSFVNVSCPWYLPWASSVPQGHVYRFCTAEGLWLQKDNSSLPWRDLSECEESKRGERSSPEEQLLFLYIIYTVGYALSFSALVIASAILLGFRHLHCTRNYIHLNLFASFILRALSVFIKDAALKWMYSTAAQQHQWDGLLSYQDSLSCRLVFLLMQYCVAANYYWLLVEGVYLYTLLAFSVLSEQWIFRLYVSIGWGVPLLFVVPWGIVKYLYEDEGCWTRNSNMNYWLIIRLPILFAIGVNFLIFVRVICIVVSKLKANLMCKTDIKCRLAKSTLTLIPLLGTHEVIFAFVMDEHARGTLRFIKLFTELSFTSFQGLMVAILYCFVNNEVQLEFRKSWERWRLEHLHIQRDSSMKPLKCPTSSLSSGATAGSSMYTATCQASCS
In short: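 HEK293 cells stably co-expressing GLP-1R and a cAMP-responsive luciferase reporter, plated 12 hours before compound, then incubated 4-6 hr at 37 deg C. Luminescence read 12 min after detection reagent.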

[4] = qHTS of Nrf2 Activators: LOPAC Validation (AID 624149)
In short: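 ARE reporter activation measured in AREc32 firefly luciferase cells after 24 hr compound exposure; Steady-Glo luminescence.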

[5] = S16 Schwann cell PMP22 intronic element beta-lactamase assay (AID 624044; calls by dose curve; note: nearly all actives have a fitted effect of over 15% in size; note: potency is the fitted concentration of half-maximal effect)
In short: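 Rat S16 Schwann cells with beta-Lac driven by a PMP22 intronic element, compound-treated 24 h at 37 °C. LiveBLAzer FRET B/G read: 460 nm normalized to potassium clavulanate vs DMSO; 535 nm FRET as viability; concentration-effect curves classified.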

[6] = HTS Assay for Allosteric Antagonists of the Human D2 Dopamine Receptor: Hit Validation in HTRF (AID 624455);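 note: stable D1 dopamine receptor cell line scored for blocking the D1 response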
In short: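 Signal from an HTRF read-out in D1-expressing stable cells gave hit activity as inhibition of the D1 response.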

| Structure (SMILES) | Potency [1] | outcome [2] | outcome [3] | outcome [4] | Potency [5] | Potency [6] |
| --- | --- | --- | --- | --- | --- | --- |
| c1ccc(CCCN2CCN(CCOC(c3ccccc3)c3ccccc3)CC2)cc1 | inactive | inactive | inactive | inactive |  |  |
| NC(=O)CN1CC(O)CC1=O (stereo unspecified) | inactive | inactive | inactive | inactive | inactive |  |
| CC(=O)[O][Hg][c]1ccccc1 |  |  |  |  | 14.1 µM (active) |  |
| CN(C)[C@@H]1C(=O)C(C(N)=O)=C(O)[C@@]2(O)C(=O)C3=C(O)c4c(O)cccc4[C@@](C)(O)[C@H]3[C@H](O)[C@@H]12 |  |  |  |  | inactive |  |
| CCCN(CCC)[C@@H]1CCc2ccc(O)cc2C1 | inactive | inactive | inactive | inactive |  |  |
| CC[C@@H](C(N)=O)N1CCCC1=O | inactive | inactive | inactive | inactive |  |  |
| CCCN1CCO[C@@H]2c3cc(O)ccc3OC[C@H]21 | 4.47 µM (active) and 1.41 µM (active) | inactive | inactive | inactive |  |  |
| NC(CP(=O)(O)O)C(=O)O (stereo unspecified) | inactive | inactive | inactive | inactive |  |  |
| C/C=C(/C)C(=O)O[C@H]1C(C)=C2[C@H]([C@@H]1OC(=O)CCCCCCC)[C@@](C)(OC(C)=O)C[C@H](OC(=O)CCC)[C@@]1(O)[C@H]2OC(=O)[C@@]1(C)O | inactive | inactive | inactive | inactive |  |  |
| COC(C)(C)CCCC(C)C/C=C/C(C)=C/C(=O)OC(C)C (stereo unspecified) |  |  |  |  | inactive |  |
| COC(=O)[C@@H](N)CCCN=C(N)N[N+](=O)[O-] | inactive | inactive | inactive | inactive | inactive |  |
| C=CCN1CC[C@]23CCCCC2[C@H]1Cc1ccc(O)cc13 (stereo partly specified) | inactive | inactive | inactive | inactive | inactive |  |
| c1ccc(C2(c3ccccc3)CC2C2=NCCN2)cc1 (stereo unspecified) | inactive | inactive | inactive | inactive | inactive |  |
| c1ccc2sc(C3(N4CCCCC4)CCCCC3)cc2c1 | inactive | inactive | inactive | inactive |  |  |
| COC(=O)c1cncn1C(C)c1ccccc1 (stereo unspecified) |  |  |  |  | inactive |  |
| CC(C)NC(C)Cc1ccc(I)cc1 (stereo unspecified) | inactive | inactive | inactive | inactive | inactive |  |
| CC(=O)OCC1=C(C(=O)O)N2C(=O)[C@@H](N)[C@@H]2SC1 |  |  |  |  | inactive |  |
| NC(CCP(=O)(O)O)C(=O)O (stereo unspecified) | inactive | inactive | inactive | inactive |  |  |
| NC1=NC(=O)N2CC12 (stereo unspecified) |  |  |  |  | inactive |  |

| Structure (SMILES) | Potency [1] | outcome [2] | outcome [3] | outcome [4] | Potency [5] | Potency [6] |
| --- | --- | --- | --- | --- | --- | --- |
| CCCN(CCC)C1CCc2ccc(O)cc2C1 (stereo unspecified) | inactive | inactive | inactive | inactive |  |  |
| CN1C2CCC1CC(OC(=O)c1cc(Cl)cc(Cl)c1)C2 (stereo unspecified) | inactive | inactive | inactive | inactive | inactive |  |
| CCCN1CCC[C@H](c2cccc(O)c2)C1 | inactive | inactive | inactive | inactive | inactive |  |
| C#CC1(O)CCC2C3CCC4=CC(=O)CCC4(C)C3CCC21C (stereo unspecified) |  |  |  |  | inactive |  |
| CCCCCCCCCC(CC)c1ccc(S(=O)(=O)O)cc1 (stereo unspecified) |  |  |  |  | inactive |  |
| C[C@]12CCC(=O)C(O)=C1CC[C@@H]1[C@H]3CCC(=O)[C@@]3(C)CC[C@@H]12 |  |  |  |  | inactive |  |
| NCCc1c[nH]c2ccccc12 | inactive | inactive | inactive | inactive |  |  |
| CC[N+]1(CCOC(=O)C(O)(c2ccccc2)c2ccccc2)CCCCC1 |  |  |  |  | inactive |  |
| C#CCOC(=O)C1=CCCN(C)C1 | inactive | inactive | inactive | inactive |  |  |
| CC(=O)NCCc1c[nH]c2ccccc12 | inactive | inactive | inactive | inactive |  | inactive |
| C[C@@H]1O[C@H](C[N+](C)(C)C)C[C@H]1O | inactive | inactive | inactive | inactive |  |  |
| NCc1cc(=O)[nH]o1 | inactive | inactive | inactive | inactive |  |  |
| CS(=N)(=O)CC[C@H](N)C(=O)O (stereo partly specified) | inactive | inactive | inactive | inactive |  |  |
| NC1CC1c1ccccc1 (stereo unspecified) | inactive | inactive | inactive | inactive |  |  |
| CC(C)Oc1cccnc1N(C)C1CCN(Cc2ccccc2)CC1 | inactive | inactive | inactive | inactive |  |  |
| Cc1nccc2c1[nH]c1ccccc12 | inactive | inactive | inactive | inactive |  |  |
| O=C(O)[C@@H]1CCN1 | inactive | inactive | inactive | inactive |  |  |
| O=C(O)Cc1cnc[nH]1 | inactive | inactive | inactive | inactive |  | inactive |
| Clc1cnc(Oc2ccc(Oc3ncc(Cl)cc3Cl)cc2)c(Cl)c1 | inactive | inactive | inactive | inactive |  |  |
